# High-throughput results as filed in PubChem.
# This is a sample that favours compounds with a hit; in the whole collection about 7.3% have one here.
# Tau fluor cs: Counterscreen qHTS for Inhibitors of Tau Fibril Formation, Fluorescence Polarization | tau K18 P301L Alexa594 fluorescence, heparin fibrillization | Potency, µM (titrated, usually from 57.7 µM), without a hit: at the highest dose activity change, negative = decrease | actives 0.93% (n = 280,000); note: nearly all actives have a fitted effect of over 55% in size
#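 Human K18 P301L tau (15 uM unlabeled plus 0.24 uM Alexa 594-labeled, final) in 100 mM sodium acetate pH 7 was mixed with compound and 20 uM heparin and incubated 6 hr at 37 C.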
# VP16 counter: VP16 counterscreen qHTS for inhibitors of ROR gamma transcriptional activity; Drosophila S2 Gal4-VP16 UAS-luciferase, luminescence, 20 h; Potency, µM (titrated, usually from 53.6 µM), without a hit: top-dose activity, negative = inhibition, usual class: inhibitors; actives 3.5% (n = 310,000); AID 2546, 2010;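 note: Gal4-VP16 expression switched on by copper sulfate through the metallothionein promoter; nearly all actives have a fitted effect of over 50% in size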
# Tau FP inhib: qHTS for Inhibitors of Tau Fibril Formation, Fluorescence Polarization; Microtubule-associated protein tau (Homo sapiens), P10636; K18 P301L tau heparin fibrillization, Alexa594 FP, 6 h; Potency, µM (series often up to 57.7 µM), inactives show at the highest dose activity, negative = inhibition, actives largely listed as inhibitors; actives 0.39% (n = 280,000); note: nearly all actives have a fitted effect of over 55% in size
# Target sequence (P10636 561-689 P618L limits assumed): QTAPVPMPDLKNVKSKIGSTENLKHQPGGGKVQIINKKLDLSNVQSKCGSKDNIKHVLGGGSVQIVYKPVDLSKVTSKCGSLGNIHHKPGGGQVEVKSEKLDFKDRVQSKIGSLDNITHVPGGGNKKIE
#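 Read-out: fluorescence polarization of Alexa 594-labeled tau (0.24 uM), 555 nm excitation, 632 nm emission. Mixtures held 15 uM unlabeled K18 P301L, compound and 20 uM heparin, pH 7 acetate buffer, incubated 6 hr at 37 C.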
# Tau ThT inhib: qHTS for Inhibitors of Tau Fibril Formation, Thioflavin T Binding; Microtubule-associated protein tau (Homo sapiens), P10636; recombinant tau K18 P301L (four-repeat tau fragment), heparin-induced fibrillization, ThT fluorescence; Potency, µM (titrated, usually from 57.4 µM), inactives show top-dose activity, negative = inhibition, actives largely listed as inhibitors; actives 2.1% (n = 270,000); AID 1460, 2008; note: nearly all actives have a fitted effect of over 55% in size
#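 Heparin-induced (20 uM) aggregation of recombinant human K18 P301L tau, 15 uM unlabeled with 0.24 uM labeled, pH 7 acetate buffer, 6 hr at 37 C with compound. Fibrils quantified by 30 uM ThT fluorescence after 1 hr ambient incubation.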
# RORgamma inh: qHTS for inhibitors of ROR gamma transcriptional activity | Potency, µM (highest dose often 53.6 µM), without a hit: at the highest dose activity change, negative = inhibition, actives largely listed as inhibitors | actives 5.4% (n = 310,000) | AID 2551, 2010 | Drosophila S2 Gal4-RORgamma UAS-luciferase reporter, 20 h; note: nearly all actives have a fitted effect of over 60% in size
# Target sequence (P51450 whole entry, looked up, the tested form may be a part): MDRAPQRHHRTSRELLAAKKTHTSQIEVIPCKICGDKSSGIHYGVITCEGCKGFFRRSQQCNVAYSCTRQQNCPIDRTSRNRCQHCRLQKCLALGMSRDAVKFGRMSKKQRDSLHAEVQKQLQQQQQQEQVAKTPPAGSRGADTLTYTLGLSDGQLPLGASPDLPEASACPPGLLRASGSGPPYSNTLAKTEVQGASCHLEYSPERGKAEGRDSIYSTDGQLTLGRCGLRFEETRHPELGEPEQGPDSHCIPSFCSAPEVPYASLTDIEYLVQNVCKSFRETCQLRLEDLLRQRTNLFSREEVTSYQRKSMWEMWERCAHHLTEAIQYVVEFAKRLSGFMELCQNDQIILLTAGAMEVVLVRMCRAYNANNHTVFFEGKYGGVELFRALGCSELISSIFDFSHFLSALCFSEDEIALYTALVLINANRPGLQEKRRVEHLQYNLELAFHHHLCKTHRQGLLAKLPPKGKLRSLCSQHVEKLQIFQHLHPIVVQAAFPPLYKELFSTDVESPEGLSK
#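 Stably transfected Drosophila Schneider cells are the test system, with ROR gamma fused to Gal4 and luciferase under UAS control; luminescence is read after 20 hr of 700 uM copper sulfate induction at ambient temperature.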
# * hit, by the source's call; ? = inconclusive; . = no result given; [ ] = another dose, or the depositor's remark. Calls come from the whole dose curve; as a rule, active = well fitted curve in the direction sought with a large enough effect; inconclusive = small, poorly fitted or top-dose-only effect, or another doubt; inactive = no such curve, though single readings can be large; an effect the other way counts as inactive or inconclusive. % is set by controls: 0 for no effect and ±100 for the full control effect; potency is the fitted concentration of half-maximal effect.
SMILES,Tau fluor cs,VP16 counter,Tau FP inhib,Tau ThT inhib,RORgamma inh
C/C(=N\NC(=S)NCc1ccccc1)c1cccs1,-17.2%,2µM*,-0.3%,2.1%,0.447µM*
COc1cccc(C(=O)NCC(c2ccc(N(C)C)cc2)N2CCc3ccccc32)c1OC (centres undefined),?,.,-4.8%,?,.
O=C(Oc1c(CN2CCOCC2)cc(Cl)c2cccnc12)c1ccccc1Cl,-17.2%,3.55µM*,3.9%,?,0.708µM*
COc1cccc(-c2nc(SCC(=O)NCC3CCCO3)c(-c3ccc(C)cc3)[nH]2)c1 (centres undefined),?,.,12.6%,-9.0%,.
FC(F)(F)c1ccccc1NC(=S)N1CCCCCC1,.,-6.7%,.,.,?
CCCn1c(CNC(=O)c2ccc(F)cc2)nc2ccccc21,-20.0%,.,-19.0%,-10.8%,.
CN(C)C(=O)COc1ccc(C(=O)/C=C/c2cccnc2)cc1,.,?,.,.,17.8µM*
CC(=O)N1CCc2c(sc3c2c(=O)n(CCc2ccccc2)c(=O)n3CC(=O)Nc2ccccc2F)C1,?,.,-4.6%,-14.9%,.
Cc1ccc(C(=O)NC(=S)N2CCCC2)cc1,.,5.01µM*,.,.,0.891µM*
CCN1C(=O)/C(=C\N(C(C)=O)c2ccccc2)OC1=S,-2.5%,10µM*,-10.3%,-8.6%,7.94µM*
COc1cc(Cl)c(NS(=O)(=O)c2ccc(-c3cnc(C4CC4)o3)cc2)c(OC)c1,?,.,10.1%,-13.1%,.
CC(C)CNC(=S)Nc1ccccc1F,7.8%,4.47µM*,-1.6%,18.6%,6.31µM*
O=S(=O)(Nc1cc(Sc2ncn[nH]2)c(O)c2ccccc12)c1ccccc1,?,7.08µM*,25.1µM*,11.2µM*,7.94µM*
Cc1ccc(-n2c(Cn3c(C)nc4ccccc43)n[nH]c2=S)cc1,-1.2%,-12.5%,9.4%,-0.3%,?
O=C(CSc1nc(-c2cccc(F)c2)[nH]c1-c1ccccc1)Nc1ccc2c(c1)OCCO2,11.2µM*[quencher],.,?,?,.
CCCCN(CC)CCCNC(=O)c1cc2c(=O)[nH]c3ccccc3c2n1C,-11.2%,.,?,-1.3%,.
CCOC(=O)N1C/C(=C\c2ccccc2)C(=O)/C(=C/c2ccccc2)C1,-9.6%,?,?,14.1µM*,17.8µM*
CSc1ccc(-c2nc(CSCC(=O)NC3CC3)c(C)o2)cc1,.,?,.,.,8.91µM*
COc1ccc(Nc2nc(N)nc(CN3CCC(Cc4ccccc4)CC3)n2)cc1,-24.0%,?,7.2%,?,11.2µM*
Cc1cc(OCC(=O)Nc2ccncc2)cc(C)c1Br,?,11.2µM*,-8.9%,-15.9%,0.0%
COc1cc(OC)cc(-c2nc3ccccc3c(=O)n2OC(=O)c2ccc(Br)cc2)c1,-1.9%,11.2µM*,3.4%,-6.6%,10µM*
COc1cccc(N2CCN(C(=S)Nc3ccccc3OC)CC2)c1,.,5.8%,.,.,-15.1%
COc1ccc(C(=O)NC(=S)NNC(=O)c2ccccc2O)cc1,.,0.7%,.,.,7.0%
CC1CCN(c2nc3ccccc3nc2SCC(=O)Nc2ccccc2C(C)C)CC1,-1.3%,.,2.9%,-6.7%,.
CC(C)(C)C(=O)NC(=S)NNC(=O)c1sc2ccccc2c1Cl,-28.7%,0.562µM*,?,?,0.631µM*
SMILES,Tau fluor cs,VP16 counter,Tau FP inhib,Tau ThT inhib,RORgamma inh
COc1ccc(NC(=O)CSCC(=O)Nc2cc(Cl)ccc2N2CCCC2)cc1,.,-3.6%,.,.,8.2%
CCCOc1ccc(C(=O)Nc2ccc(N3CCN(C(C)=O)CC3)cc2)cc1,-18.6%,-6.7%,-3.0%,2.24µM*,18.7%
CCN(CC)CCn1c(=N)n(CCOc2ccccc2Cl)c2ccccc21,-15.0%,.,?,-12.9%,.
Fc1ccc(-c2csc(NC(=S)Nc3ccccc3)n2)cc1,.,3.16µM*,.,.,0.891µM*
O=C(N/N=C/C1CCCCC1)c1ccccn1,1.0%,-0.1%,-1.3%,-14.6%,?
COc1ccccc1-c1cc(-n2ccnc2)ncn1,.,-11.3%,.,.,-26.5%
CN1C(=O)C2(c3ccccc31)N(c1cccc(C(F)(F)F)c1)C(=O)CS2(=O)=O (centres undefined),-8.8%,.,-8.8%,-1.2%,.
Cc1nc2ccccn2c1-c1csc(NCc2ccco2)n1,-17.0%,?,-10.6%,?,11.2µM*
CCOc1ccc(NS(=O)(=O)c2ccc3[nH]c4c(c3c2)CCCC4)cc1,12.6µM*[quencher],.,-1.1%,-0.9%,.
COc1ccc(/C=N/NC(=O)c2cnccn2)c(OC)c1OC,3.6%,-1.4%,-1.5%,-5.8%,3.1%
CC(C)c1ccc(NC(=O)NC2(C(=O)NCc3cccnc3)CCCCC2)cc1,.,-5.7%,.,.,0.8%
CCn1c(SCC(=O)c2ccc(C)cc2)nnc1-c1ccoc1C,-22.3%,15.8µM*,-13.6%,?,?
COc1cccc(NC(=S)N2CCN(C(c3ccccc3)c3ccccc3)CC2)c1,?,8.91µM*,-3.4%,-13.2%,4.47µM*
CCCCNC(=O)CNC(=S)N(Cc1ccccc1F)C1CCCCC1,-8.1%,-15.4%,4.7%,-7.5%,12.6µM*
COc1cc(C2c3c(oc4ccc(F)cc4c3=O)C(=O)N2c2nc(C)c(C)s2)cc(OC)c1OC (centres undefined),-11.6%,.,-7.9%,-8.2%,.
O=c1c2c3c(sc2n(Cc2cc(=O)n4ccccc4n2)c(=O)n1-c1ccc(Cl)cc1)CCC3,-7.8%,.,-11.4%,0.5%,.
COC(=O)c1cccc(-c2ccc(C(c3c(C)[nH][nH]c3=O)c3c(C)[nH][nH]c3=O)o2)c1,-25.5%,-15.1%,?,7.94µM*,11.2µM*
O=C(CN1N=C(c2ccc(Cl)cc2)CCC1=O)NCc1ccc(F)cc1,-7.7%,.,-7.9%,2.6%,.
COc1ccc(C(=O)NCCc2nc3ccccc3[nH]2)cc1,-11.6%,.,-6.5%,-14.4%,.
COc1ccccc1-c1nnc(C2CCN(S(=O)(=O)c3ccc(CC(C)C)cc3)CC2)o1,-11.9%,.,7.3%,-10.8%,.
